# PostGolgi yeast = growth inhibition of a yeast mutant, post-Golgi transport screen; post-Golgi transport phenotypic cell assay; inhibition, % at 10 µM; hit rate 0.9% among 98,000; AID 739;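 also: yeast cells grown in 1536-well plates; yeast grown about 18 h at 30C before absorbance read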
# CYP2C9 inhib = inhibitors of human CYP2C9. P11712. inhibition, % at 5 µM. hit rate 20% among 96,000. CYP2C9 Supersomes, luciferin-H conversion, luminescence;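 active = blocking of liver enzyme CYP2C9 beyond about 50% at 5 µM, limit read from the data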
# Target sequence (P11712 whole entry, looked up): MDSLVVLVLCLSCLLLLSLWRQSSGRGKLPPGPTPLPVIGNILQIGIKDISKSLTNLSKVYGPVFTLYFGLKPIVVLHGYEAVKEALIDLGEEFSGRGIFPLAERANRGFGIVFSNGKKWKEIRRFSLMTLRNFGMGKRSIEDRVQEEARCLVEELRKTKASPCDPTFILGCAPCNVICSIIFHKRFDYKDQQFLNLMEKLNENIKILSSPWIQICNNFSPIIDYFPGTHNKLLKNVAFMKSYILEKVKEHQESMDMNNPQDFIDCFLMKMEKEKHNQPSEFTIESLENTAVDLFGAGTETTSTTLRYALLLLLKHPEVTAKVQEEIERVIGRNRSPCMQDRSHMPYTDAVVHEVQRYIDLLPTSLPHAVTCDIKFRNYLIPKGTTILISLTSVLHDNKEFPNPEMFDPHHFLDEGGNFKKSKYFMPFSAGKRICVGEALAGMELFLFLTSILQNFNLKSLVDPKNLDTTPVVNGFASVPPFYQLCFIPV
# CYP2C19 activ = increases human CYP2C19 enzyme activity | activation factor at 5 µM | recombinant CYP2C19, luciferin-H EGE luminescence; stronger effect = higher value; 0 = fully inhibited enzyme, 1 = untreated enzyme | 96,000 tested, under 10 active | P33261;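 active = activation factor of at least 2 at 5 µM in the primary screen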;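 also: 0 = wells with 2.5 mM tranylcypromine and 1 = vehicle-only wells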
# CYP2C19 inh = human CYP2C19 inhibition; P33261; CYP2C19 Supersomes, luciferin-H EGE luminescence, 30 min; inhibition, % at 5 µM; hit rate 21% among 96,000;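 active = CYP2C19 inhibition above a set limit at 5 µM in the primary screen, cut at about 50% in these data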;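 also: plate controls were negative control wells for no effect and 2.5 mM tranylcypromine positive control for full effect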
# CYP2C9 act = activators of human CYP2C9 | P11712 | hit rate 1.4% among 96,000 | recombinant CYP2C9, luciferin-H conversion, luminescence; stronger effect = higher value; factor 1 = untreated enzyme, 0 = blocked | activation factor at 5 µM;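 active = activation factor of 2 or more for CYP2C9 at a 5 µM dose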;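 also: 0 = sulfaphenazole-blocked wells and 1 = vehicle-only wells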
# PostGolgi ctrl = inhibits growth of the yeast control strain | efflux-deficient yeast background strain, growth absorbance A615, 16 h | inhibition, % at 10 µM | hit rate 5% among 98,000 | AID 738
# Active calls of the source: *; . = no result given. Compounds with a hit are over-represented: about 32% of the library has one in this group of screens. Rule as the data show it, unless noted: active = inhibition above about 30%; inactive = the rest.
SMILES,PostGolgi yeast,CYP2C9 inhib,CYP2C19 activ,CYP2C19 inh,CYP2C9 act,PostGolgi ctrl
Cc1cc(C(F)(F)F)nn1CC(=O)NNC(=S)Nc1cccc(Cl)c1,7,49,0.8,21,0.5,1
Cc1ccc(N=C2N=C(N)c3ccccc32)c(C)c1,-2,58*,1,5,0.4,-4
CCCOc1cc(CC(=O)NCc2ccco2)ccc1OC,0,63*,0.3,71*,0.4,-9
Cn1c(=O)oc2cc(S(=O)(=O)N3CCN(Cc4ccc5c(c4)OCO5)CC3)ccc21,1,30,0.7,25,0.7,10
CC(C)N(Cc1nnc(-c2ccccc2Cl)o1)C(=O)c1cccc(C#N)c1,.,22,0.6,38,0.8,.
COc1ccc(S(=O)(=O)N(Cc2ccc(OC)c(OC)c2)Cc2ccco2)cc1,-9,46,0.4,59*,0.5,21
COCCOC(=O)C1=C(N)OC2=C(C(=O)CCC2)C1c1cccnc1 (stereo not drawn),-3,-2,0.4,61*,1,-2
CC(C)OC(=O)CSc1nnc(Cc2ccccc2)n1Cc1ccco1,14,50,0.3,71*,0.5,16
CCCCn1cnc2c1c(=O)[nH]c(=O)n2CCCC,-14,15,0.7,31,0.9,7
COc1cc(CNCCSc2nnnn2C)cc(Br)c1OCc1ccc(F)cc1,3,18,0.2,76*,0.8,5
Brc1ccc(-c2nnc3n2-c2ccccc2CC3)cc1,-4,63*,0.1,86*,0.4,7
O=C(NCc1ccco1)c1ccc2nc3sc4c(c3c(=O)n2c1)CCCC4,2,40,0.8,19,0.6,-1
O/C(=C\Sc1nnc(Cc2ccccc2)o1)c1ccc(F)cc1,-18,96*,0.6,36,0,-1
O=C(Nc1ccc(Cl)cc1)C1CCC(=O)N1Cc1ccccc1Cl (stereo not drawn),5,91*,0.2,79*,0.1,-8
Cc1ccc(-c2nnn(CC(=O)N(c3ccccc3F)C(C(=O)NC3CCCC3)c3ccco3)n2)o1 (stereo not drawn),-1,37,0.8,23,0.6,17
N#Cc1c(NC(=O)CSc2nnc(-c3ccncc3)n2CC2CCCO2)sc2c1CCCC2 (stereo not drawn),13,87*,0.3,69*,0.1,25
CC1=Nn2c(nnc2-c2ccco2)SC1,-4,-11,0.9,6,1.1,-6
COc1ccc(CS(=O)(=O)/C(Cl)=C(/Cl)C(=O)Nc2ccc(OC)nc2)cc1,29,68*,0.6,45,0.3,65*
O=C(CN1C(=O)CSc2ccccc21)Nc1ccccc1C(=O)N1CCOCC1,10,6,0.9,8,0.9,6
Cc1nc(N2CCOCC2)c2oc3ccccc3c2n1,3,-8,1.1,-11,1.1,12
O=C(Cn1cnc2c(cnn2-c2ccc(F)cc2)c1=O)N1CCN(c2ccccc2F)CC1,-9,4,0.8,20,1,6
COc1ccccc1CNC(=O)CCc1nc2ccccc2c(=O)[nH]1,-2,13,0.6,40,0.9,-2
CC(Sc1nc(-c2ccccc2)cc(C(F)(F)F)n1)C(=O)NCCN1CCOCC1 (stereo not drawn),11,3,0.9,12,1,-1
COC(=O)c1oc2ccc(Cl)cc2c1-n1cccc1,-8,72*,0.4,58*,0.3,22
CC(=O)NC(=O)NC1OC(=O)C(Cl)=C1Cl (stereo not drawn),0,-25,1.2,-24,1.2,-2
SMILES,PostGolgi yeast,CYP2C9 inhib,CYP2C19 activ,CYP2C19 inh,CYP2C9 act,PostGolgi ctrl
Cc1nnc(SCCn2c(N3CCCC(C)C3)nc3c2c(=O)n(C)c(=O)n3C)s1 (stereo not drawn),0,23,1,4,0.8,1
CCCn1c(CCC(=O)Nc2ccccc2Cc2ccccc2)nc2cc(S(=O)(=O)N3CCOCC3)ccc21,15,75*,0.7,28,0.2,0
COc1cccc(-c2cc(C(=O)N3CCN(C(c4ccccc4)c4ccccc4)CC3)no2)c1,38*,26,1.1,-15,0.7,1
CC1Cc2nc(SCC(=O)NC3CCCCC3)n(C)c(=O)c2S1 (stereo not drawn),14,14,0.8,23,0.9,7
Cc1cccc(-n2cccc2)c1C#N,-5,-3,0.9,15,1,-5
N[C@@H](Cc1ccccc1)c1nnc(SCc2ccccc2Cl)o1,-7,36,0.2,79*,0.6,10
COC(=O)c1ccc(N2CCN(c3ccccc3)CC2)c(NC(=O)C2CC2)c1,8,41,0.6,38,0.6,3
Cc1nn(-c2ccc(Cl)c(Cl)c2Cl)c(=O)c2ccccc12,-9,54*,0.3,71*,0.5,29
C=CCn1c(SCC(=O)c2c(N)n(CCC)c(=O)n(C)c2=O)nc2sc(CC)cc2c1=O,-2,43,0.9,5,0.6,12
COc1ccc(OC)c(N2C(=O)C(Cl)=C(N3CCCCC3)C2=O)c1,-5,78*,0.3,66*,0.2,21
Fc1ccc(C2=Nn3c(Cc4ccccc4F)nnc3SC2)cc1,-6,6,1,-3,0.9,1
Cc1cc(/C=N/n2cnnc2)c(C)n1-c1ccc(OCc2ccccc2F)cc1,7,19,0.7,29,0.8,65*
CCCCc1cc(=O)oc2cc(C)cc(O)c12,-3,68*,0.4,55*,0.3,25
COC(=O)c1c(C)[nH]c(C(=O)C(C)Sc2nnc(-c3cc(OC)c(OC)c(OC)c3)o2)c1C (stereo not drawn),-13,72*,0.6,40,0.3,-3
COC(=O)c1ccc2c(c1)N(Cc1ccccc1F)C(=O)c1ccccc1S2=O (stereo not drawn),-2,19,0.9,9,0.8,9
Cn1c(=O)c([N+](=O)[O-])c(NCc2ccccc2)c2ccccc21,8,-6,1,-5,1.1,11
COc1ccc(C(C(=O)NC2CCCCC2)N(Cc2cccs2)C(=O)Cc2c[nH]c3ccccc23)cc1 (stereo not drawn),-6,68*,0.5,49,0.3,10
CCc1ccc(Nc2nc(N)nc(CSc3nnnn3-c3ccccc3)n2)cc1,4,12,0.9,10,0.9,37*
COC(=O)CC(N)c1ccc(OC)c2ccccc12 (stereo not drawn),9,-7,0.8,16,1.1,-1
COc1ccc(-n2c(CNC(=O)c3cc(OC)c(OC)c(OC)c3)n[nH]c2=S)cc1,-4,-1,1,4,1,27
CCCC(C(=O)NC1CCCC1)N(Cc1ccc2c(c1)OCO2)C(=O)c1snc(C(N)=O)c1N (stereo not drawn),18,83*,0,97*,0.2,-1
C=CCn1c(SCC(=O)NC(=O)NCC(C)C)nnc1C1CCCCC1,8,4,0.4,55*,1,0
Cc1ccc2nc(C(=O)O)c(C(=O)O)nc2c1,25,2,1,-2,1,11
Cc1cc(N2CCCCCC2)nc2ccccc12,1,0,0.8,21,1,1
COc1ccccc1NS(=O)(=O)c1cccc(C(=O)OCC(=O)Nc2cc(C)on2)c1,-2,38,0.6,40,0.6,28
CCCCNS(=O)(=O)c1ccc2nc(SCC(=O)c3ccc(C#N)cc3)[nH]c2c1,24,88*,0.3,74*,0.1,13
FCCCOc1ccc(-c2nccc(-c3ccc(F)cc3)n2)cc1,5,81*,0.5,54*,0.2,5
O=C(O)c1nn(-c2ccc(Cl)cc2)ccc1=O,2,-9,1.1,-7,1.1,13
